# Laboratory results taken from PubChem BioAssay AID504806 (National Center for Advancing Translational Sciences (NCATS), 2011).
# Activity calls are given as the source filed them. The call rests on the fitted dose curve; in most records, active means well fitted activation curve with a large enough effect; inactive means flat fitted curve, though single readings scatter.
# Assay: Followup screen of LOPAC molecules that induce DNA re-replication in SW480 adenocarcinoma cells
# Settings: Hoechst nuclear DNA content imaging, 48 h; series mostly up to 46.1 µM
# From the text: NIH Molecular Libraries Probe Production Network [MLPCN] NIH Chemical Genomics Center [NCGC] MLPCN Grant: Fast Track K99 CA136555 Assay Provider: Melvin DePamphilis, NICHD, NIH Assay Overview Eukaryotic cells normally restrict genome duplication to once per cell division. When this process is aberrant, DNA re-replication occurs when cells reinitiate DNA replication before the first round of replication is complete. DNA re-replication induces the DNA damage response, arrests cell proliferation, and triggers apoptosis. The cell cycle components cyclin A, Cdt-1, Cdc6 and geminin are critical regulators of this process and their misregulation results in DNA re-replication in normal and cancer cells. To identify compounds that induce re-replication in normal cells, an image-based assay was used to measure DNA content of nuclei, as detected by the fluorescent DNA binding dye, Hoechst. Cell nuclei were imaged by a fluorescence scanning plate imager and compounds that induce DNA re-replication were identified by the increase of nuclei with elevated fluorescence intensity.
# Assay Protocol Summary For screening, 250 cells in 5 uL/well were dispensed into black clear 1536-well plates (Aurora) using a solenoid-based dispenser. Following transfer of 23 nL compound or DMSO vehicle by a pin tool, the plates were incubated 48 hr at 37 C and 5% CO2. After addition of 1 uL/well Hoescht stain, the plates were incubated 40 min at 37 C, 5% CO2 and total intensity of fluorescent objects (nuclei) were enumerated by an Acumen Explorer Ex3 (TTP LabTech) fluorescence scanning plate imager (405 nm excitation, 500-530 nm emission). Keywords: NIH Roadmap, MLPCN, MLI, MLSMR, qHTS, NCGC, DNA replication, cancer
row,SMILES,Potency
1,NCC#Cc1ccccc1,7.55 µM (active)
2,CC(C)NP(=O)(NC(C)C)OP(=O)(NC(C)C)NC(C)C,inactive
3,COc1cc([C@@H]2c3cc4c(cc3[C@H](O)[C@@H]3COC(=O)[C@H]23)OCO4)cc(OC)c1OC,0.0239 µM (active)
